Tests used:
[1] = target: T1, Tyrosine-protein kinase receptor TYRO3 (Homo sapiens) (UniProt Q06418); details: at 1 µM
T1 sequence (whole entry): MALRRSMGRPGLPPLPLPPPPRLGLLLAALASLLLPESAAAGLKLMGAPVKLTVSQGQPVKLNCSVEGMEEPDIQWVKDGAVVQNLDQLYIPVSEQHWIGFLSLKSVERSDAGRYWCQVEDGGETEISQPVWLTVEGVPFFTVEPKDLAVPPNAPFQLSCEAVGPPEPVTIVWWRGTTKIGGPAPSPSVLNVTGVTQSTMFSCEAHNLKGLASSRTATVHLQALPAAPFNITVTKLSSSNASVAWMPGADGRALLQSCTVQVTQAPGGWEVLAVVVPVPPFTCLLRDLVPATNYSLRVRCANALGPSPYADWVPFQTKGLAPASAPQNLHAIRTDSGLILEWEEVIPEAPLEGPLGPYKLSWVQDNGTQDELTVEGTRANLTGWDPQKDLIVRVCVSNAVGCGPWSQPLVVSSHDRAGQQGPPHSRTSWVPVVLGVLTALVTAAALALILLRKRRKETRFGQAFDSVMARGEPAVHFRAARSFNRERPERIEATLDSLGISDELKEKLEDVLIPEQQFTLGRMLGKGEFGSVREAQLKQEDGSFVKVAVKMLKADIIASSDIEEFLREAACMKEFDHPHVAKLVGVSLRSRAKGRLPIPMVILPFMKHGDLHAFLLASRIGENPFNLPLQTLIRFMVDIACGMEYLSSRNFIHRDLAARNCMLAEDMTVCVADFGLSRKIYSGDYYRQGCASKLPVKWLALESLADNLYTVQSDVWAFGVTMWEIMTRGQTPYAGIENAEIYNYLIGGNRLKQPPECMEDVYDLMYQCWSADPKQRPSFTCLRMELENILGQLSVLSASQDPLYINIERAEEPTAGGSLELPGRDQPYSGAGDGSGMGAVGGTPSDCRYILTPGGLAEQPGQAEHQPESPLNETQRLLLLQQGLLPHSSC

[2] = target: Tyrosine-protein kinase Yes (Homo sapiens) (UniProt P07947); details: at 0.1 µM
[3] = target: Tyrosine-protein kinase Yes (Homo sapiens) (UniProt P07947); details: at 1 µM
[4] = target: T2, Tyrosine-protein kinase ZAP-70 (Homo sapiens) (UniProt P43403); details: at 0.1 µM
T2 sequence (whole entry): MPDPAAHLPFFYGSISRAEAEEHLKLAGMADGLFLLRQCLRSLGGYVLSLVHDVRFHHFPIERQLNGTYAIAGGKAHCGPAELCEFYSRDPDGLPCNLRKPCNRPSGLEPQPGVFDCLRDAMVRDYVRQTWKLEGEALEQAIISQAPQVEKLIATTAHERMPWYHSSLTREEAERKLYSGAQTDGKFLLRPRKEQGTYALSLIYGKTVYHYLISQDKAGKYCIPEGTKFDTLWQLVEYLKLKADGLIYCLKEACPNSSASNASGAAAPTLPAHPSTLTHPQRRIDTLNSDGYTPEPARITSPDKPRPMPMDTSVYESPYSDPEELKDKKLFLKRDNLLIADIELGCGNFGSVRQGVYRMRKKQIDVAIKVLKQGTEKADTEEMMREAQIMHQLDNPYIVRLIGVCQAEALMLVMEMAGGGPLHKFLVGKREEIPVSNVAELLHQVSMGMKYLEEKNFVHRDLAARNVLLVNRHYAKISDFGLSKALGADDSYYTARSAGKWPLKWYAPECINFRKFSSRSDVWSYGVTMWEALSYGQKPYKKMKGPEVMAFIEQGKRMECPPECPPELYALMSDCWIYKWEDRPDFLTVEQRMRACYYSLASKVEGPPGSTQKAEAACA

[5] = target: T2, Tyrosine-protein kinase ZAP-70 (Homo sapiens); details: at 1 µM
[6] = target: Serine/threonine-protein kinase B-raf (Homo sapiens) (UniProt P15056); details: at 0.1 µM
[7] = target: Serine/threonine-protein kinase B-raf (Homo sapiens) (UniProt P15056); details: at 1 µM
[8] = test system: Serine/threonine-protein kinase B-raf (Homo sapiens), P15056 [V600E]; details: at 0.1 µM
[9] = test system: Serine/threonine-protein kinase B-raf (Homo sapiens), P15056 [V600E]; details: at 1 µM
[10] = target: RAF proto-oncogene serine/threonine-protein kinase (Homo sapiens) (UniProt P04049); details: at 0.1 µM
[11] = target: RAF proto-oncogene serine/threonine-protein kinase (Homo sapiens) (UniProt P04049); details: at 1 µM
[12] = target: T3, Interleukin-1 receptor-associated kinase 4 (Homo sapiens) (UniProt Q9NWZ3); details: at 0.1 µM
T3 sequence (whole entry): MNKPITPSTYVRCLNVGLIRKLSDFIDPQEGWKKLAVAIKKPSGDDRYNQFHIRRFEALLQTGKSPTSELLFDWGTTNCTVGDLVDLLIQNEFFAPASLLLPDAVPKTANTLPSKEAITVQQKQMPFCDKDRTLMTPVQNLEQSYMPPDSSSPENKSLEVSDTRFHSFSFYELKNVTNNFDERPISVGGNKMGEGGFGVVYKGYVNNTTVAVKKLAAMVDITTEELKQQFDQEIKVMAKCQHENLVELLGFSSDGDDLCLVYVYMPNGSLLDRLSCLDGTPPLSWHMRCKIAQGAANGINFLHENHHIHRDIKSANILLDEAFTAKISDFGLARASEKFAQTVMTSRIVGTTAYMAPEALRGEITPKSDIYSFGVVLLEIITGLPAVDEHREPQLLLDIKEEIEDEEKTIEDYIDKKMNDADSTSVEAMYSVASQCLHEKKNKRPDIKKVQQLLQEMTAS

[13] = target: T3, Interleukin-1 receptor-associated kinase 4 (Homo sapiens); details: at 1 µM
[14] = target: Leucine-rich repeat serine/threonine-protein kinase 2 (Homo sapiens) (UniProt Q5S007); details: at 0.1 µM
[15] = target: Leucine-rich repeat serine/threonine-protein kinase 2 (Homo sapiens) (UniProt Q5S007); details: at 1 µM
[16] = test system: Leucine-rich repeat serine/threonine-protein kinase 2 (Homo sapiens), Q5S007 [G2019S]; details: at 0.1 µM
[17] = test system: Leucine-rich repeat serine/threonine-protein kinase 2 (Homo sapiens), Q5S007 [G2019S]; details: at 1 µM

Chain of Leucine-rich repeat serine/threonine-protein kinase 2 (Homo sapiens) (Q5S007 whole entry): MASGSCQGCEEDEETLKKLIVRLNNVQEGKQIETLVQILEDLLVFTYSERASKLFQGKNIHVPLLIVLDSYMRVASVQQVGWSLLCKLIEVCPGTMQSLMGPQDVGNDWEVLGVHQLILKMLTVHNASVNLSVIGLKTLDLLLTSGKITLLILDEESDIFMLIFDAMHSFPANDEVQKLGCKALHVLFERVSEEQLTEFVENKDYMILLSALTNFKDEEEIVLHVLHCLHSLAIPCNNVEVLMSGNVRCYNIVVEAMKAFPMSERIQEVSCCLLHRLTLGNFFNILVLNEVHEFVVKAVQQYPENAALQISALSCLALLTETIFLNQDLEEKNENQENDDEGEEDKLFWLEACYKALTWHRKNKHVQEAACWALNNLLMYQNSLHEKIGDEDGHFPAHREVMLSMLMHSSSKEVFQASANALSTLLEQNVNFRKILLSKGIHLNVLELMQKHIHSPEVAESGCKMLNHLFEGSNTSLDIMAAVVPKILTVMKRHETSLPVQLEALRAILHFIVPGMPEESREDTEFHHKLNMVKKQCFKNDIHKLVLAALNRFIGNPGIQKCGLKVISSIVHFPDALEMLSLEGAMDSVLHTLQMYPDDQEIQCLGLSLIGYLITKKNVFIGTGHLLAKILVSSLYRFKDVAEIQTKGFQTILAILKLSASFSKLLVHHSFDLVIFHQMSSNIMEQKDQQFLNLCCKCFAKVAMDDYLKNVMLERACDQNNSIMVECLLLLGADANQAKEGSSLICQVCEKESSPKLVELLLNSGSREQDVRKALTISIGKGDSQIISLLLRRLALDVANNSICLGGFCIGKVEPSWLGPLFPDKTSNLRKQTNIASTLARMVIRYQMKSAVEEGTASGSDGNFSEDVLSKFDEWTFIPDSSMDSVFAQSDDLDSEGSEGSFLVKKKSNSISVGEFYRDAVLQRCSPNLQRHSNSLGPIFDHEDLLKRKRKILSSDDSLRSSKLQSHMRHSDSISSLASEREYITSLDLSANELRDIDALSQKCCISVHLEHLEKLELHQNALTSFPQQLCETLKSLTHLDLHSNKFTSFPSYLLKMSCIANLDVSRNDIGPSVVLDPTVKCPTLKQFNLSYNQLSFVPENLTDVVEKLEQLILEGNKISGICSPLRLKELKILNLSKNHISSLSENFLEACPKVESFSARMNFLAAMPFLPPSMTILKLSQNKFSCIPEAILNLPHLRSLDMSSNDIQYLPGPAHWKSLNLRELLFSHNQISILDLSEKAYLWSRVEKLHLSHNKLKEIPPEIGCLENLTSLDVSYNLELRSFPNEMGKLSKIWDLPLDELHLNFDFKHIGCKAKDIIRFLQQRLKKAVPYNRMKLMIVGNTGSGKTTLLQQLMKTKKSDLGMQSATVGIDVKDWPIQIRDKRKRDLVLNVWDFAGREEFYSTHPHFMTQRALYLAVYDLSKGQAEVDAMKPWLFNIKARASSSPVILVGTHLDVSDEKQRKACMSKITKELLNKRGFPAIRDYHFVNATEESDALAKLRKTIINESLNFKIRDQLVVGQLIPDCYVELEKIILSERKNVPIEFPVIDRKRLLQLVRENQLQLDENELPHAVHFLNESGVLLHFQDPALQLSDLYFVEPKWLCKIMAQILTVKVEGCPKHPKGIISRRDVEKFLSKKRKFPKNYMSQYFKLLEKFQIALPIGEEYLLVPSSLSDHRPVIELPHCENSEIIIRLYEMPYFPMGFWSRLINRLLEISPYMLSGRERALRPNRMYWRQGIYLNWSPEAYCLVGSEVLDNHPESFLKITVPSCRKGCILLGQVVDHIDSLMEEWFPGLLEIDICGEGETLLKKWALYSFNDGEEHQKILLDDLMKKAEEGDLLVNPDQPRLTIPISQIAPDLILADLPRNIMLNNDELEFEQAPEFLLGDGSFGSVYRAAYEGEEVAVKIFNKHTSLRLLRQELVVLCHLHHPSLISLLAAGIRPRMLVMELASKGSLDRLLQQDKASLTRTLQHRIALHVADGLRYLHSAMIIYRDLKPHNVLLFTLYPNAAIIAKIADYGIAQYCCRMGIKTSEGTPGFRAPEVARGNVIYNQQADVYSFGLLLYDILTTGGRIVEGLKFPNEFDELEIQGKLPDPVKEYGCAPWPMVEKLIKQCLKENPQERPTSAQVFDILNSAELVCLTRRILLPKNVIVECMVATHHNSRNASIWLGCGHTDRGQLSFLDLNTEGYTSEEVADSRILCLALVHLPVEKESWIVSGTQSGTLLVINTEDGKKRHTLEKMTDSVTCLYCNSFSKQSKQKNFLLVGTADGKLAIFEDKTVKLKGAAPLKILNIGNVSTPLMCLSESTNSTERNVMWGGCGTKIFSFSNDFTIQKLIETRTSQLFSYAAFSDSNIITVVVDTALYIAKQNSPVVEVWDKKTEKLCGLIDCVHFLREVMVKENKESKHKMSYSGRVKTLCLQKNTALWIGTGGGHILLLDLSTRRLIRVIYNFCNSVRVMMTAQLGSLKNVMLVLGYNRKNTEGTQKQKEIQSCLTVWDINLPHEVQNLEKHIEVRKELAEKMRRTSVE
Chain of Serine/threonine-protein kinase B-raf (Homo sapiens), P15056 [V600E] (P15056 whole entry V600E): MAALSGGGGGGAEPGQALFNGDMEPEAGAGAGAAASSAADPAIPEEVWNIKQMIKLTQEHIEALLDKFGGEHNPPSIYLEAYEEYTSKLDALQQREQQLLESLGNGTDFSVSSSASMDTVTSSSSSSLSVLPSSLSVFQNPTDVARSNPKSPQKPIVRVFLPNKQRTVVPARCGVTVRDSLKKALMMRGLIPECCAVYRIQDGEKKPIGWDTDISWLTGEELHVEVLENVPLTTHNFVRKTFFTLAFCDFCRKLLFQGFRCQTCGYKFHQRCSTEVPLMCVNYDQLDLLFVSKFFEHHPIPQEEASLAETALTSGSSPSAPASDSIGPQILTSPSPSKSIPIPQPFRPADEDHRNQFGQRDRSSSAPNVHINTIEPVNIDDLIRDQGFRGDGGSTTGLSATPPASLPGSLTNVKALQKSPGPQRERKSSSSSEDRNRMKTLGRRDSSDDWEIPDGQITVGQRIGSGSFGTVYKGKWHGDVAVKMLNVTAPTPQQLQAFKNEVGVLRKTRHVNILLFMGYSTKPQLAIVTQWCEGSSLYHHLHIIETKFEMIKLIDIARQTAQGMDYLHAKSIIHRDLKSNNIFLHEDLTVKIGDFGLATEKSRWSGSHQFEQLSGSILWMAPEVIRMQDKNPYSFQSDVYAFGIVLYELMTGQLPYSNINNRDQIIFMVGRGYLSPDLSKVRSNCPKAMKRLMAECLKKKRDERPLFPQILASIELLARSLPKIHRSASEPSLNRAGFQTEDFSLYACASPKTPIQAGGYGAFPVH
Chain of Serine/threonine-protein kinase B-raf (Homo sapiens) (P15056 whole entry): as the sequence (P15056 whole entry V600E) above, with E600V counted along it
Chain of RAF proto-oncogene serine/threonine-protein kinase (Homo sapiens) (P04049 whole entry): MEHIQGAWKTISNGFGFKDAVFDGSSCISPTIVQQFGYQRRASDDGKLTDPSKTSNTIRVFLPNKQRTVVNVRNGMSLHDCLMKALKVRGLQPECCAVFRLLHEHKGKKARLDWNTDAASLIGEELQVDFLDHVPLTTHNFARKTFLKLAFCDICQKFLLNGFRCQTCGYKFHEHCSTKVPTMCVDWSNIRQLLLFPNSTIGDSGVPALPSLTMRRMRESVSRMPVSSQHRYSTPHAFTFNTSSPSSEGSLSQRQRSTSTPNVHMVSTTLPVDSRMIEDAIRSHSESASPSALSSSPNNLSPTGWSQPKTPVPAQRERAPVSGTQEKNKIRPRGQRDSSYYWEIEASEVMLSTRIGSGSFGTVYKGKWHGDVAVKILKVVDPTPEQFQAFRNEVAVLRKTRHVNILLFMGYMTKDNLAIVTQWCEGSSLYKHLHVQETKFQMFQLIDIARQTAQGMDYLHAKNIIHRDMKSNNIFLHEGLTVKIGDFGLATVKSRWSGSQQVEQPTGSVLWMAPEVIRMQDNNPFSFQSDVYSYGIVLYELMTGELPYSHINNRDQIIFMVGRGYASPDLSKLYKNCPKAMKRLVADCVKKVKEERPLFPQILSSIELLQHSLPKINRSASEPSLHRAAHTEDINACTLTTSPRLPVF
Chain of Tyrosine-protein kinase Yes (Homo sapiens) (P07947 2-543 limits assumed): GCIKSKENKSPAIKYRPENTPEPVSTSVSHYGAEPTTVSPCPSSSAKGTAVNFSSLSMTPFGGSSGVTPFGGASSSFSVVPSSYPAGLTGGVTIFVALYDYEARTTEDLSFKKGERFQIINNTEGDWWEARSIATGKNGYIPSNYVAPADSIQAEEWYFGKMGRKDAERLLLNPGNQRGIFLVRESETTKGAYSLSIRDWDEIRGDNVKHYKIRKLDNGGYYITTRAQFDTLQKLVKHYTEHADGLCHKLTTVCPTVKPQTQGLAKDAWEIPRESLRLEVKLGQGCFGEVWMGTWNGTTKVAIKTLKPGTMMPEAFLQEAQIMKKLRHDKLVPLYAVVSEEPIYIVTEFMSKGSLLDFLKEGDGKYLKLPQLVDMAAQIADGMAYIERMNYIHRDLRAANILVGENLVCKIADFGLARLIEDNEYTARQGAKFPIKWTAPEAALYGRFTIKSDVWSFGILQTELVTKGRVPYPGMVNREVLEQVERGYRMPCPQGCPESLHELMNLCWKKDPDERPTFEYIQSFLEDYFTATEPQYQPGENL
Chain of Leucine-rich repeat serine/threonine-protein kinase 2 (Homo sapiens), Q5S007 [G2019S] (Q5S007 whole entry G2019S): as the sequence (Q5S007 whole entry) above, with G2019S counted along it

Row | Structure (SMILES) | inhibition [1] | inhibition [2] | inhibition [3] | inhibition [4] | inhibition [5] | inhibition [6] | inhibition [7] | inhibition [8] | inhibition [9] | inhibition [10] | inhibition [11] | inhibition [12] | inhibition [13] | inhibition [14] | inhibition [15] | inhibition [16] | inhibition [17]
1 | COc1ccccc1Nc1ncc(-c2ccccc2)o1 | 2.12% | 2.01% | 6.48% | 0.73% | 4.36% | 6.58% | 7.19% | 4.73% | 3.58% | 3.32% | 1.9% | 2.31% | 2.99% | 4.53% | 8.57% | 6.36% | 11.3%
2 | CC(C)=Cc1cccc2c1/C(=N/Nc1ccc(S(N)(=O)=O)cc1)C(=O)N2 | 9.24% | 2.28% | 18% | 4.6% | 4.98% | 0.07% | 2.13% | 0.1% | 2.83% | 3.26% | -1.14% | -0.76% | 0.79% | 14.9% | 65.4% | 17.7% | 60.9%
3 | NC(=O)c1ccc(-c2nc(-c3ccccn3)c(-c3ccc4c(c3)OCO4)[nH]2)cc1 | 1.12% | 2.51% | 7.17% | 0.96% | -2.34% |  |  |  |  | -6.15% | 15.6% | 2.26% | 1.06% | 2.49% | 5.02% | 2.85% | 3.41%
4 | CCN1CCC(CC(=O)Nc2n[nH]c3nc(-c4cccs4)c(Br)cc23)CC1 | 0.12% | -2.01% | 2.56% | -3.15% | -1.71% | -3.34% | -4.88% | -3.29% | -4.51% | 3.42% | 1.23% | -3.96% | -0.76% | -0.41% | 2.42% | 0.89% | 2.44%
5 | O=C1NC(=O)C(N2CCc3ccccc32)=C1c1ccc(Cl)cc1 | 3.19% | 0.13% | 1.35% | 3.14% | 4.58% | 6% | 7.8% | 6.55% | 6.79% | 0.98% | 0.17% | 3.05% | 1.81% | 3.88% | 8.75% | 4.99% | 10.7%
6 | CN1CCC(C(=O)Nc2n[nH]c3nnc(-c4ccccc4)cc23)CC1 | 5.28% | 3.36% | 3.47% | 4.09% | 5.43% | 7.26% | 7.83% | 8.27% | 7.58% | 16.6% | 8.96% | 1.96% | 2.54% | 1.09% | 3.72% | 3.14% | 6.96%
7 | [O-][S+]1CCN(Cc2ccc(-c3ccc4ncnc(Nc5ccc(OCc6ccccc6)c(F)c5)c4c3)o2)CC1 | 3.36% | 5.74% | 30.5% | 2.48% | 1.13% | 2.02% | 5.8% | 2.97% | 6.44% | -0.54% | -3.42% | 3.06% | 1.06% | 2.89% | 2.77% | 2.32% | 8.38%

Source: ChEMBL document CHEMBL1961873, “Compounds: GSK PKIS; Assays: Nanosyn kinase panel” (2012)
